Data on four compounds can be found in PMC11062922 (Nature Chemical Biology, 2023).

Read-outs that look alike come from different tables or passages of the source.

Test [1] deals with ADCK3. Further details: species or system human, MV4-11 + K-562 + COLO205 + SK-N-BE2 + OVCAR-8. The following applies: read-out: apparent Kd, n = 1.
In test [2] the test system is IRAK3. Further details: species or system human, MV4-11 + K-562 + COLO205 + SK-N-BE2 + OVCAR-8. The following applies: read-out: apparent Kd; compound concentrations: 100 nM and 1000 nM (sheet 'Samples'), CATDS: 0.24255292072304399; n = 1.
The test system of test [3] is LIMK1. Further details: species or system human, MV4-11 + K-562 + COLO205 + SK-N-BE2 + OVCAR-8. The following applies: read-out: apparent Kd, compound concentrations: 100 nM and 1000 nM (sheet 'Samples'), n = 1.
The subject of test [4] is NEK1. Further details: species or system human, MV4-11 + K-562 + COLO205 + SK-N-BE2 + OVCAR-8. The note with it: read-out: apparent Kd; compound concentrations: 100 nM and 1000 nM (sheet 'Samples'), CATDS: 0.13907038524561799; n = 1.
Test [5] relates to NUAK2. Further details: species or system human, MV4-11 + K-562 + COLO205 + SK-N-BE2 + OVCAR-8. The following applies: read-out: apparent Kd; compound concentrations: 100 nM and 1000 nM (sheet 'Samples'), CATDS: 0.15992761786182699; n = 1.
Test [6] has as its target Q6ZSR9 (human, UniProt Q6ZSR9). Set-up: species or system MV4-11 + K-562 + COLO205 + SK-N-BE2 + OVCAR-8. The note with it: read-out: apparent Kd; compound concentrations: 100 nM and 1000 nM (sheet 'Samples'), CATDS: 0.17489786753405201; n = 1.
Test [7] relates to CLK1. Set-up: species or system human, MV4-11 + K-562 + COLO205 + SK-N-BE2 + OVCAR-8. The following applies: read-out: apparent Kd; compound concentrations: 100 nM and 1000 nM (sheet 'Samples'), CATDS: 7.7083223058971695E-2; n = 1.
For test [8], the system named is CLK4. Further details: species or system human, MV4-11 + K-562 + COLO205 + SK-N-BE2 + OVCAR-8. The note with it: read-out: apparent Kd; compound concentrations: 100 nM and 1000 nM (sheet 'Samples'), CATDS: 5.4708251309819003E-2; n = 1.
Test [9] deals with FER. Further details: species or system human, MV4-11 + K-562 + COLO205 + SK-N-BE2 + OVCAR-8. The note with it: read-out: apparent Kd; compound concentrations: 100 nM and 1000 nM (sheet 'Samples'), CATDS: 0.15534788887379899; n = 1.
In test [10] the test system is FES. Further details: species or system human, MV4-11 + K-562 + COLO205 + SK-N-BE2 + OVCAR-8. The following applies: read-out: apparent Kd; compound concentrations: 100 nM and 1000 nM (sheet 'Samples'), CATDS: 6.2151263603986602E-2; n = 1.
Test [11] concerns IGF1R. Set-up: species or system human, MV4-11 + K-562 + COLO205 + SK-N-BE2 + OVCAR-8. The following applies: read-out: apparent Kd; compound concentrations: 100 nM and 1000 nM (sheet 'Samples'), CATDS: 0.14317930106922699; n = 1.
Test [12] concerns INSR. Further details: species or system human, MV4-11 + K-562 + COLO205 + SK-N-BE2 + OVCAR-8. The note with it: read-out: apparent Kd; compound concentrations: 100 nM and 1000 nM (sheet 'Samples'), CATDS: 0.19841534550213699; n = 1.
Test [13] deals with PLK1. Further details: species or system human, MV4-11 + K-562 + COLO205 + SK-N-BE2 + OVCAR-8. The following applies: read-out: apparent Kd; compound concentrations: 100 nM and 1000 nM (sheet 'Samples'), CATDS: 5.09869917251893E-2; n = 1.
The test system of test [14] is PRKCZ. Further details: species or system human, MV4-11 + K-562 + COLO205 + SK-N-BE2 + OVCAR-8. The note with it: read-out: apparent Kd; compound concentrations: 100 nM and 1000 nM (sheet 'Samples'), CATDS: 4.7711419359540999E-2; n = 1.
Test [15] deals with PTK2B. Further details: species or system human, MV4-11 + K-562 + COLO205 + SK-N-BE2 + OVCAR-8. The following applies: read-out: apparent Kd; compound concentrations: 100 nM and 1000 nM (sheet 'Samples'), CATDS: 0.144435732024948; n = 1.
The subject of test [16] is PTK2. Set-up: species or system human, MV4-11 + K-562 + COLO205 + SK-N-BE2 + OVCAR-8. The note with it: read-out: apparent Kd; compound concentrations: 100 nM and 1000 nM (sheet 'Samples'), CATDS: 9.0293978496921806E-2; n = 1.
Test [17] relates to RIPK3. Set-up: species or system human, MV4-11 + K-562 + COLO205 + SK-N-BE2 + OVCAR-8. The following applies: read-out: apparent Kd; compound concentrations: 100 nM and 1000 nM (sheet 'Samples'), CATDS: 4.6981822696137099E-2; n = 1.
Test [18] concerns TNK1. Further details: species or system human, MV4-11 + K-562 + COLO205 + SK-N-BE2 + OVCAR-8. The following applies: read-out: apparent Kd; compound concentrations: 100 nM and 1000 nM (sheet 'Samples'), CATDS: 8.1384476326193098E-2; n = 1.
Test [19] deals with TTK. Set-up: species or system human, MV4-11 + K-562 + COLO205 + SK-N-BE2 + OVCAR-8. The following applies: read-out: apparent Kd; compound concentrations: 100 nM and 1000 nM (sheet 'Samples'), CATDS: 4.6872796614934702E-2; n = 1.
The test system of test [20] is ADCK1. Set-up: species or system human, MV4-11 + K-562 + COLO205 + SK-N-BE2 + OVCAR-8. The following applies: read-out: apparent Kd; compound concentrations: 100 nM and 1000 nM (sheet 'Samples'), CATDS: 6.3645310719154996E-2; n = 1.
For test [21], the system named is FLT3. Set-up: species or system human, MV4-11 + K-562 + COLO205 + SK-N-BE2 + OVCAR-8. The note with it: read-out: apparent Kd; compound concentrations: 100 nM and 1000 nM (sheet 'Samples'), CATDS: 0.35383441234921298; n = 1.
Test [22] concerns JAK2. Set-up: species or system human, MV4-11 + K-562 + COLO205 + SK-N-BE2 + OVCAR-8. The note with it: read-out: apparent Kd; compound concentrations: 100 nM and 1000 nM (sheet 'Samples'), CATDS: 0.243308820463081; n = 1.
Test [23] concerns LYN. Further details: species or system human, MV4-11 + K-562 + COLO205 + SK-N-BE2 + OVCAR-8. The following applies: read-out: apparent Kd; compound concentrations: 100 nM and 1000 nM (sheet 'Samples'), CATDS: 6.5965838221970899E-2; n = 1.
Test [24] relates to MAPK14. Set-up: species or system human, MV4-11 + K-562 + COLO205 + SK-N-BE2 + OVCAR-8. The following applies: read-out: apparent Kd; compound concentrations: 100 nM and 1000 nM (sheet 'Samples'), CATDS: 7.0797769182365994E-2; n = 1.
The test system of test [25] is MTOR. Set-up: species or system human, MV4-11 + K-562 + COLO205 + SK-N-BE2 + OVCAR-8. The note with it: read-out: apparent Kd; compound concentrations: 100 nM and 1000 nM (sheet 'Samples'), CATDS: 8.3808219559409397E-2; n = 1.
The test system of test [26] is PIK3CD. Set-up: species or system human, MV4-11 + K-562 + COLO205 + SK-N-BE2 + OVCAR-8. The note with it: read-out: apparent Kd; compound concentrations: 100 nM and 1000 nM (sheet 'Samples'), CATDS: 0.184193400818676; n = 1.
Test [27] has as its system PRKACG. Further details: species or system human, MV4-11 + K-562 + COLO205 + SK-N-BE2 + OVCAR-8. The following applies: read-out: apparent Kd; compound concentrations: 100 nM and 1000 nM (sheet 'Samples'), CATDS: 7.8396451474863002E-2; n = 1.
Test [28] has as its system PRKDC. Set-up: species or system human, MV4-11 + K-562 + COLO205 + SK-N-BE2 + OVCAR-8. The following applies: read-out: apparent Kd; compound concentrations: 100 nM and 1000 nM (sheet 'Samples'), CATDS: 6.9640678326095301E-2; n = 1.
In test [29] the test system is RET. Set-up: species or system human, MV4-11 + K-562 + COLO205 + SK-N-BE2 + OVCAR-8. The following applies: read-out: apparent Kd; compound concentrations: 100 nM and 1000 nM (sheet 'Samples'), CATDS: 7.1676948179133407E-2; n = 1.
Test [30] concerns T1, T10.
T1 construct: gene NAT10
Further details: species or system human, MV4-11 + K-562 + COLO205 + SK-N-BE2 + OVCAR-8. The following applies: read-out: apparent Kd; compound concentrations: 100 nM and 1000 nM (sheet 'Samples'), CATDS: 5.8337212061708103E-2; n = 1.

The test system of test [31] is ERCC2. Set-up: species or system human, MV4-11 + K-562 + COLO205 + SK-N-BE2 + OVCAR-8. The note with it: read-out: apparent Kd; compound concentrations:100 nM and 1000 nM (sheet 'Samples'); n = 1.
The test system of test [32] is MAP4K5. Further details: species or system human, MV4-11 + K-562 + COLO205 + SK-N-BE2 + OVCAR-8. The following applies: read-out: apparent Kd; compound concentrations:100 nM and 1000 nM (sheet 'Samples'); n = 1.

Q6ZSR9, sequence (Q6ZSR9 whole entry, looked up): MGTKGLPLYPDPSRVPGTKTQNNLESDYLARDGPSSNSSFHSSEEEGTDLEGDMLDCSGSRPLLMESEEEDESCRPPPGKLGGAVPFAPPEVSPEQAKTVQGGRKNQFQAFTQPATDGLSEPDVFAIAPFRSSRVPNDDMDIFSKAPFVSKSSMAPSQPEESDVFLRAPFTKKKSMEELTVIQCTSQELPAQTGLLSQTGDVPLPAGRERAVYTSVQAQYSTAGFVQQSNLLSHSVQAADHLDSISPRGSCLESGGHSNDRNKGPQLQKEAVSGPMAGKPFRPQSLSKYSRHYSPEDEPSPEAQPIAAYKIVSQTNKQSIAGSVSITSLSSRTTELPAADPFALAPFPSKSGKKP

In the case of `COc1cc(Nc2nccc(N3CCC(NC(=O)Nc4cccc(C(C)=O)c4)C3)n2)cc(OC)c1OC` (centres unmarked) [GSK1379753A], the potency estimated from few doses is 1.38 µM in test [1] (compound concentrations: 100 nM and 1000 nM (sheet 'Samples'), CATDS: 0.16868464966378999); 0.726 µM in [2]; 1.85 µM in test [3] (CATDS: 0.14732071058877899); 2.14 µM in test [4]; 1.54 µM in test [5]; 1.28 µM in test [6].

Take `COc1cc(C)c(NC(=O)CN(C)C)cc1Nc1nc(Nc2cccc(F)c2C(N)=O)c2cc[nH]c2n1` [GSK2213727A]: the potency estimated from few doses was 0.688 µM in [1] (compound concentrations: 100 nM and 1000 nM (sheet 'Samples'), CATDS: 5.9808730869804497E-2); 0.335 µM in [7]; 0.936 µM in test [8]; 0.0827 µM in test [9]; 0.609 µM in test [10]; 0.0947 µM in [11]. Moreover, the potency estimated from few doses was 0.0567 µM in test [12]; 1.23 µM in test [13]; 1.66 µM in test [14]; 0.0933 µM in test [15]; 0.231 µM in test [16]; 1.79 µM in [17]. The potency estimated from few doses is 0.293 µM in test [18] and 1.81 µM in test [19].

Regarding `CN(c1ccc(NC(=O)Nc2cc(C(F)(F)F)ccc2F)cc1)c1ccnc(Nc2ccc(S(N)(=O)=O)cc2)n1` [GW809893X], the potency estimated from few doses was 1.37 µM in [20]; 0.0361 µM in test [21]; 0.065 µM in test [22]; 1.63 µM in test [3] (CATDS: 6.0612482504371901E-2); 1.21 µM in test [23]; 0.973 µM in test [24]. Besides, the potency estimated from few doses was 0.61 µM in test [25]; 0.107 µM in [26]; 0.728 µM in [27]; 1.02 µM in test [28]; 0.938 µM in test [29]; 1.88 µM in [30].

As for `Nc1ncc(-c2cccnc2)c2scc(-c3ccc4c(c3)CCN4C(=O)Cc3ccccc3)c12` [GSK683281A], the potency estimated from few doses in [1] (compound concentrations:100 nM and 1000 nM (sheet 'Samples')) is 0.76 µM; in [31] it was 1.56 µM; in [32] it was 1.56 µM.
